Hit rate of the full screen: of about 300,000 compounds, about 37,000 (12%) were called active. What follows is part of a selection rich in actives, with near analogues and random picks from the rest. Values without a mark were called inactive. No stated cut-off is given here; in the data, active means max response mostly above about 13% (no sharp cut-off); inactive means mostly below about 14%.

The experiment is described as follows: Cycloheximide Counterscreen for Small Molecule Inhibitors of Shiga Toxin. Further: read at 38.3 µM for the half of the compounds with a filed dose; 0% is about no effect. As to conditions: cell reporter, cycloheximide protein synthesis inhibition counterscreen; hits give high values.
With `Cc1ccc(OCc2n[nH]c(=S)n2-c2ccccc2)cc1`, the max response was -8.01%. As for `CCOC(=O)c1c(NC(=S)NC(=O)/C=C/c2cccs2)sc(C)c1C`, the figure is -0.873%; as for `O=C(CN1CCCCCC1)Nc1ccc(Br)cc1[N+](=O)[O-]`, -2.43%.

For the compound `Cc1nc(SCC(=O)NC2CCCC2)[nH]c(=O)c1C`, the max response was 0.618%.

Consider `O=C(CCc1n[nH]c(=O)[nH]c1=O)N/N=C/c1ccc(Br)o1`, for which the max response is -9.24%.

As to `CC(=O)OC(C(=O)NCCc1ccccc1)c1cccnc1` (configuration not stated), the max response is -0.715%. The result for `O=C(Nc1ccc(N2CCOCC2)cc1)c1ccc2c(c1)OCO2` reads 36.8% (active). `CCN(CC)CCNC(=O)c1sc2ncn(CC(=O)Nc3ccc(C)c(Cl)c3)c(=O)c2c1C`: the max response was -6.12%. For `O=C(Nn1cnc2ccccc2c1=O)c1ccc(F)cc1Cl`, the max response was 22.9% (active).

In the case of `CCOC(=O)c1ccc(NC(=O)Cn2cnc3cc(C)c(C)cc32)cc1`, the max response was 6.04%. For `CC1(C)Cc2c(cnn2-c2cccc(F)c2)C(NC(=O)c2cc[n+]([O-])cc2)C1` (configuration not stated), the max response was -3.06%. As to `O=C(CCS(=O)(=O)Cc1ccccc1)Nc1ccc2c(c1)OCCO2`, the max response was -1.91%. Turning to `COc1ccccc1CNC(=O)C1CCN(S(=O)(=O)c2ccc3c(c2)OCCO3)CC1`, the max response is -5.22%. As for `COc1ccc(C2=NOC(COC(=O)c3ccc4ccccc4n3)C2)cc1` (configuration not stated), the figure is 12.5%. The result for `COC(=O)[C@]1(S(=O)(=O)c2ccccc2)C[C@@H]2ON=C(c3ccc(OC)cc3)[C@@H]2C1` reads 12.7%; that for `CC(Oc1cccc(NC(=O)c2cccs2)c1)C(=O)c1ccccc1` (configuration not stated), 19.5% (active). As for `O=C(COC(=O)CSc1nnc(-c2ccc(Cl)cc2)o1)Nc1cc(Cl)cc(Cl)c1`, the max response is -1.68%. The result for `O=C(CCN1C(=O)c2ccccc2C1=O)NCCN1CCOCC1` reads -0.442%.

Turning to `O=C(Cn1nc(Cc2cccnc2)c2ccccc2c1=O)NCC1COc2ccccc2O1` (configuration not stated), the max response was -4.83%. On to `c1ccc2c(C[n+]3csc4ccccc43)cccc2c1`, for which the max response is 9.31%. The result for `Cc1nn(C)cc1/C=N/NC(=O)c1sc2ccccc2c1Cl` reads 4.94%. As for `Cc1ccc(NN=Nc2nc3c([nH]2)c(=O)n(C)c(=O)n3C)cc1`, the figure is 11.7%; as for `COc1ccc(C)cc1Nc1nc(C)nc2c1oc1ccccc12`, -2.13%. As for `CCOc1ccc(C(=O)Nc2ccc(S(=O)(=O)NCC3CCCO3)cc2)cc1OCC` (configuration not stated), the figure is -3.06%; as for `CN(C)CCCn1c(=O)n(Cc2ccccc2)c(=O)c2c3c(sc21)CCCCC3`, -4.51%.

`CC(OC(=O)c1ccccc1N1C(=O)C2C3CCC(C3)C2C1=O)C(=O)c1ccccc1` (configuration not stated): the max response was -0.595%. As for `CCc1nnc(NC(=O)CSCc2cc(=O)n3cc(C)sc3n2)s1`, the figure is 1.44%. The result for `CSCCC(NS(=O)(=O)c1ccc(C)cc1)C(=O)NCCc1c[nH]c2ccccc12` (configuration not stated) reads -3.49%. As for `CCOC(=O)c1ccc(-c2ccc(C(=O)Nc3cccnc3)o2)cc1`, the max response was 32.1% (active). `O=[N+]([O-])c1cc(S(=O)(=O)CCCN2CCOCC2)ccc1F`: the max response was -6.03%. As for `CCc1ccc(NC(=O)CN2CCC(C(=O)c3ccc(OC)cc3)CC2)cc1`, the figure is -4.07%; as for `Cc1ccc(C(=O)N2CC(=O)Nc3ccc(F)cc3C2c2ccc(F)cc2)cc1` (configuration not stated), -2.84%. Take `O=C1c2ccccc2C(=O)C1c1ccccc1`: the max response was 6.52% (active).

Regarding `COc1cc(NC(=O)CSc2ccc(-c3cccnc3)nn2)cc(OC)c1`, the max response is -2.34%. For `O=CN1CCN(C(=O)c2ccc(Br)o2)CC1`, the max response is 1.29%. The result for `CCOc1ccccc1/C=N/Nc1nc2ccccc2o1` reads 11.2% (active); that for `NS(=O)(=O)c1ccc(-c2ccc(/C=C3\SC(=O)NC3=O)o2)cc1`, -2.44%.

Regarding `COc1cc(NS(=O)(=O)c2ccc(NC(=O)c3ccc([N+](=O)[O-])cc3)cc2)ncn1`, the max response is -2.23%. For `Cc1cccc(C)c1Nc1nnc(SCC(=O)Nc2sccc2C#N)s1`, the max response was -1.09%. The result for `Cc1ccc(CNC(=O)c2cccnc2Cl)cc1` reads 6.44%. As for `COc1ccc2oc(N)c(C=O)c(=O)c2c1`, the figure is 11.3%. As for `CCCCCCSc1nsc(N)n1`, the figure is 23.1% (active); as for `O=C(CSc1nnc(-c2ccco2)n1Cc1ccccc1)NC(=O)NCc1ccco1`, 9.36%; as for `CN1CCN(C(=O)c2cnn(-c3ccccc3)c2NC(=O)c2ccc([N+](=O)[O-])cc2)CC1`, -1.78%. Take `Cc1cccc(OCCNC(=S)NC(=O)c2cccnc2)c1`: the max response was -2.88%.

Consider `C/C(=C\C(=O)c1cccnc1)Nc1ccc(C)c(C)c1`, for which the max response was 29% (active). As to `CCCCc1cc(=O)oc2c(C)c(OCC(=O)N3CCC(C(N)=O)CC3)ccc12`, the max response is -2.86%. For `COc1ccc(CCNC(=O)C2CC3Cn4c(nc5cc(C)c(C)cc54)C3N2C)cc1` (configuration not stated), the max response is -2.66%. As for `O=C(c1cc(-c2ccc(F)cc2)on1)N1CCN(c2ccc(F)cc2)CC1`, the figure is -2.49%. The result for `NC(=O)c1ccc(NC(=O)COC(=O)C(Cc2ccccc2)NC(=O)c2ccccc2)cc1` (configuration not stated) reads -2.16%. Take `COc1ccc(C/C(N)=N/OC(=O)c2ccco2)cc1OC`: the max response is 22.4% (active). For the compound `O=C(c1ccc(Br)o1)N1CCN(CCOc2ccccc2)CC1`, the max response was -3.01%. For the compound `COc1ccc(N2CCN(C(=O)c3ccccc3NC(=O)C3=C(C)OCCS3)CC2)cc1`, the max response was -5.37%.

Consider `COc1cc2ccccc2cc1C(=O)Nc1ccc(S(=O)(=O)Nc2cc(C)on2)cc1`, for which the max response is -2.65%. Regarding `CC(C)C(=O)N1c2ccccc2NC2=C(C(=O)CCC2)C1c1ccc(N(C)C)cc1` (configuration not stated), the max response was 21.8% (active). The result for `Cc1csc(NC(=O)CSc2nc(=O)cc(N)n2-c2ccc(F)cc2)n1` reads 16.3%; that for `Cn1c(SCC(=O)N2CCCC2)nnc1-c1cccs1`, 11.6%. With `Cc1ccc(S(=O)(=O)N2CC(C)N(S(C)(=O)=O)C2)cc1` (configuration not stated), the max response is -4.88%.

Turning to `COc1cc(OC)c(OC)cc1CN1CCN(C(=O)c2cccc3ccccc23)CC1`, the max response was -0.856%. For the compound `c1ccc(Nc2nc(N3CCOCC3)c3ccccc3n2)cc1`, the max response is 3.89%. Regarding `O=C(Nc1ccncc1)Nc1ccc(F)cc1`, the max response is 21.6% (active).

Turning to `NS(=O)(=O)c1ccc(NC(=S)NNC(=O)c2cccs2)cc1`, the max response is 29.3% (active).

(Values after PubChem BioAssay AID2314 (National Center for Advancing Translational Sciences (NCATS), 2010).)
